Compound activity: PubChem BioAssay, National Center for Advancing Translational Sciences (NCATS)
Compounds with a hit are over-represented: about 1.5% of the library has one in this group of screens.
GALK inh: blocks human galactokinase activity. Potency, µM (top dose mostly 57.5 µM), for inactives: at the top dose activity change, negative = inhibition, actives largely listed as inhibitors. AID 1868. 270,000 tested, 0.007% active. P51570. Purified GALK, Kinase-Glo residual ATP luminescence; note: potency is the fitted concentration of half-maximal effect
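GALK at 5 nM final was combined with compound, 35 uM ATP and 100 uM galactose in HEPES pH8.0 with MgCl2 and DTT. The reaction ran one hour at room temperature before luminescent ATP detection.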
TrxR1 substrate: substrates of rat thioredoxin reductase 1; 390,000 tested, 0.01% active; Potency, µM (doses to about 114 µM), without a hit: at the top dose activity change, negative = substrate turnover; purified TrxR1 substrate turnover, NADPH consumption readout; O89049; note: potency is the fitted concentration of half-maximal effect; nearly all actives have a fitted effect of over 50% in size
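Rat TrxR1, dispensed at 90 nM, was prereduced with 400 uM NADPH (final) for 5 min at ~22 deg C, then incubated with compound 15 min before 400 uM selenite. A first-read NADPH fluorescence drop versus no-compound background flagged substrates.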
PI4K2A inh: inhibitors of human PI4K2A | Q9BTU6 | purified PI4K2A, ADP-Glo luminescence, 1 h; hits give low values | activity change, negative = inhibition, % at 76.9 µM | 420,000 tested, 0.13% active | AID 1346378; in the data active = activity change below about -50%; inconclusive = mostly about -30% to -49%;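 note: -100% = wells without enzyme as full effect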
Target sequence (Q9BTU6 whole entry, looked up): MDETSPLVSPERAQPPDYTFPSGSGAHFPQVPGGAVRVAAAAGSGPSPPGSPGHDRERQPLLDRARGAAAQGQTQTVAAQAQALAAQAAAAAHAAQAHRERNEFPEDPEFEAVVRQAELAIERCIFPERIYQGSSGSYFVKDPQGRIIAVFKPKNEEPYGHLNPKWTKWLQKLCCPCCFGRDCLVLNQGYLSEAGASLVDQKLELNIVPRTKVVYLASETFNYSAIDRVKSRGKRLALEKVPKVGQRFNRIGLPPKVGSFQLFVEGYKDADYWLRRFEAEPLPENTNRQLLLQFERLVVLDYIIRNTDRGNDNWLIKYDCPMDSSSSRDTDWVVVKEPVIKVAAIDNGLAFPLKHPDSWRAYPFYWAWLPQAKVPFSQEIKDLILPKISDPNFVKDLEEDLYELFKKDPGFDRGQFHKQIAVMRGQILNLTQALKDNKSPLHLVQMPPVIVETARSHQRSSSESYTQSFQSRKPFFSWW
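Compounds are screened against recombinant PI4K2A using PI as substrate and ATP, the latter dispensed at 300 microM. Reactions run one hour at ambient temperature before ADP-Glo detection; full inhibition defined by wells lacking enzyme.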
TrxR1 inh: inhibitors of rat thioredoxin reductase 1 | O89049 | recombinant rTrxR1, NADPH fluorescence consumption, selenite substrate | Potency, µM (titrated, usually from 114 µM), for the others: top-dose activity change, negative = inhibition, actives largely listed as inhibitors | 390,000 tested, 1% active | AID 588453; note: potency is the fitted concentration of half-maximal effect; nearly all actives have a fitted effect of over 65% in size
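Rat TrxR1 (90 nM in the dispensed reagent) was pre-reduced with 400 uM NADPH for 5 min at room temperature, then incubated with compound for 15 min. After 400 uM selenite was added, NADPH fluorescence (Ex 340/Em 450 nm) was followed for 8 min.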
Giardia kill: kills Giardia lamblia; activity change, % at 7.66 µM, hits read low; Giardia lamblia trophozoite viability; 340,000 tested, 0.15% active; AID 540267; in the data active = activity change below about -80%; inconclusive = between about -30% and that limit;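 note: parasites exposed to compound for two days anaerobically before the ATP read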
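Killing of trophozoites was scored by loss of ATP luminescence after a 48 hrs anaerobic exposure to compounds at 37 deg C, using 100 cells per well.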
FBPA coupling cs: inhibits coupling enzyme system, counter-screen for aldolase hits. activity change, negative = inhibition, % at 58.2 µM, hits read low. 290,000 tested, 0.67% active. coupling enzyme system counterscreen, AmpLite Red fluorescence; in the data active = activity change below about -30%
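Fluorescence at 525 nm excitation and 598 nm emission measured inhibition of the coupled detection system without aldolase. Compounds (at 57.5 uM final) were preincubated 10 min at room temperature with coupling enzyme reagent before a 20 min substrate/AmpLite Red step.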
The depositor's hits bear a star; ? = inconclusive; nt = not tested or not shown; ! = not confirmed by another sample; [ ] = remark or other dose. Unless noted, calls come from the whole dose curve; as a rule, active = well fitted curve in the direction sought with a large enough effect; inconclusive = small, poorly fitted or top-dose-only effect, or another doubt; inactive = no such curve, though single readings can be large; an effect the other way counts as inactive or inconclusive. Unless noted, % is set by controls: 0 for no effect and ±100 for the full control effect.

SMILES	GALK inh	TrxR1 substrate	PI4K2A inh	TrxR1 inh	Giardia kill	FBPA coupling cs
CCOc1ccccc1N(C(=O)CNS(=O)(=O)c1ccccc1)C(CC)C(=O)NCc1ccco1 (centres undefined)	0%	-2%	-2	25µM*	5	-4
C=CS(=O)(=O)c1ccc(Oc2ccc(S(=O)(=O)C=C)cc2)cc1	-3%	-4%	-11	5µM*	2	1
O=C1CC2(CCCC2)CC(=O)N1	nt	nt	-3	nt	nt	nt
Cc1ccc(/C=C2\SC(=S)N(/N=C/c3cc([N+](=O)[O-])ccc3O)C2=O)o1	-12%	-14%	-18	22µM*	-4	-6
Cc1ccc(C)c(NC(=O)CCc2c(C)nn(-c3ccc(N4CCCC4)nn3)c2C)c1	nt	7%[57.1 µM]	-3	23%[57.1 µM]	nt	nt
Fc1ccc(NC(=S)Nc2cccc3cnccc23)cc1	-2%	-2%	-20	?	7	-51*
CCOC(=O)C1=C(C)NC(=S)NC1c1ccco1 (centres undefined)	7%	-5%	-11	50µM*	17	5
O=C(CSc1nnc(-c2cnccn2)n1Cc1ccco1)c1ccccc1	-2%	-1%	-1	56µM*	-3	-1
COc1ccc(N2C(=O)CS(=O)(=O)C23C(=O)N(Cc2ccccc2F)c2ccccc23)cc1Cl (centres undefined)	nt	-4%	-6	18%	nt	nt
[O-][n+]1cccc(/C(Cl)=N/OC[C@@H](O)CN2CCCCC2)c1	nt	nt	2	nt	nt	nt
CCc1ccc(S(=O)(=O)/N=C2\C=C(Nc3cccc(C(=O)O)c3)C(=O)c3ccccc32)cc1	-30%	-13%	?	-13%	3	-44*
CCN(CC)C(=O)CSc1nnc2nnc3cc(Cl)ccc3n12	5%	6%[57.1 µM]	-13	14%[11.4 µM]	-81*	-6
O=C(c1ccc([N+](=O)[O-])cc1)N1CCN(C(=O)c2ccco2)CC1	0%	5%[57.1 µM]	2	24%[57.1 µM]	-1	2
Cc1onc(C(=O)Nc2sc3c(c2C#N)CCCC3)c1[N+](=O)[O-]	-10%	-3%	2	16µM*	-4	3
Cc1nnc(C)c2c(C)n(-c3ccccc3)c(C)c12	-2%	-2%	2	-5%	-29	1
O=C1c2ccccc2C(=O)N1/N=C/c1ccc(O)c(O)c1O	-2%	-24%	-9	-6%	-15	-68*
COC(=O)N1C(=O)[C@](c2ccc(Cl)cc2)(C(C)C)N1C(=O)OC	nt	4%	-28	7.9µM*	-8	1
O=C(NC1=C(Nc2ccc(F)cc2)C(=O)c2ccccc2C1=O)c1ccc(Cl)cc1	-3%	-18%	-17	?	7	-42*
O=c1c2ccccc2nc2n1CC/C2=C/N1CCN(c2cccc(C(F)(F)F)c2)CC1	5%	-1%	-1	14µM*	10	-25
CCCCN(CC)CCCNC(=O)CCN1N=C(c2ccc(OC)cc2)CCC1=O	nt	-5%[57.1 µM]	-10	6%[57.1 µM]	nt	nt
Cc1ccc(/C=N/n2c(-c3ccccc3)csc2=S)cc1	nt	nt	1	nt	nt	nt
CC(C)(C)n1ncc2c(=O)n(Cc3c(F)ccc(Cl)c3Cl)cnc21	nt	4%	nt	21%	nt	nt
CCOc1cc(CNc2ccc(N(C)C)cc2)cc(Br)c1OCC(=O)NC(C)(C)C	0%	-13%	?	?	-2	-37*
CS(=O)(=O)c1ccc(S(=O)CC(=O)OCc2ccccc2)c([N+](=O)[O-])c1 (centres undefined)	-1%	6%[57.1 µM]	-13	2.8µM*	8	-14
C=CCN(C)C(C#Cc1ccccc1)Cc1ccccc1 (centres undefined)	nt	nt	0	nt	nt	nt
SMILES	GALK inh	TrxR1 substrate	PI4K2A inh	TrxR1 inh	Giardia kill	FBPA coupling cs
Cc1cc(C)cc(NC(=O)CN2C(=O)c3ccccc3Sc3ncccc32)c1	nt	-1%	2	17%	nt	nt
CCCC(=O)NC(=S)N1CCN(c2ccc([N+](=O)[O-])cc2)CC1	0%	-15%	3	-18%	-25	-32*
O=C(NCCCn1ccnc1)c1noc2c1CCc1ccccc1-2	1%	7%	-7	-15%	15	-44*
COc1cc(OC)c(NC2=CC(=O)C(=O)c3ccccc32)cc1Cl	nt	-8%[57.1 µM]	-5	-6%[57.1 µM]	10	-50*
Cc1cc(-c2ccc(C)c(S(=O)(=O)N(C)c3ccc(C)c(C)c3)c2)on1	nt	-2%[57.1 µM]	0	18%[57.1 µM]	nt	nt
COc1ccc(S(=O)(=O)n2nc(-c3cc(OC)c(OC)c(OC)c3)cc2N)cc1OC	0%	1%	0	11%	7	-3
CCN(Cc1ccccc1)C(=O)Cn1c(=O)n(-c2ccccc2)c(=O)c2c1c1cc(C)ccc1n2C	nt	79%	3	57%	nt	nt
